# Screening results deposited in PubChem by National Center for Advancing Translational Sciences (NCATS).
# Only some compounds are listed: those with a hit (about 5.3% of all), similar ones and a draw of the others.
# Tau fibril FP = tau fibrillization inhibition (FP) | K18 P301L tau heparin fibrillization, Alexa594 FP, 6 h | Potency, µM (series often up to 57.7 µM), for the others: at the top dose activity, negative = inhibition, most hits filed as inhibitors | 280,000 tested, 0.39% active; note: potency is the fitted concentration of half-maximal effect; nearly all actives have a fitted effect of over 55% in size
# Target sequence (P10636 561-689 P618L limits assumed): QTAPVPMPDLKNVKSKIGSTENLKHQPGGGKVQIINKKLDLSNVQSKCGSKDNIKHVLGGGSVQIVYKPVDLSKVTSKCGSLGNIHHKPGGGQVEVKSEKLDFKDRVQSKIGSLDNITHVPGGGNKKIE
#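 Read-out: fluorescence polarization of Alexa 594-labeled tau (0.24 uM), 555 nm excitation, 632 nm emission. Mixtures held 15 uM unlabeled K18 P301L, compound and 20 uM heparin, pH 7 acetate buffer, incubated 6 hr at 37 C.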
# Sfp PPTase inh = inhibitors of Bacillus subtilis Sfp phosphopantetheinyl transferase | Q9F4F7 | Biochemical Sfp PPTase activity, qHTS | Potency, µM, inactives show largest response in the series, negative = inhibition, hits mostly inhibitors | 310,000 tested, 3.5% active;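 note: the enzyme is Sfp with the accession as filed and its product quenches rhodamine fluorescence; potency is the fitted concentration of half-maximal effect; 0% = enzyme reaction without inhibitor and -100% = no enzyme wells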
#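 Reaction rates are the 30-min fluorescence difference (ex 525, em 598 nm) in wells containing 15 nM Sfp, 5 uM rhodamine-CoA and 12.5 uM BHQ-2-YbbR at pH 7.6 with 10 mM MgCl2.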
# JMJD2E inh = blocks human JMJD2E demethylase activity; B2RXH2; JMJD2E catalytic domain, FDH-coupled NADH fluorescence (FDH is formaldehyde dehydrogenase); Potency, µM (series often up to 57.1 µM), without a hit: top-dose activity change, negative = inhibition, hits mostly inhibitors; 230,000 tested, 1.6% active; active = well fitted inhibition curve with a large enough effect, not every such curve was filed as active; inconclusive = small, poorly fitted or top-dose-only effect, or another doubt; inactive = no such curve, though single readings can be large or run the other way;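 note: potency is the fitted concentration of half-maximal effect; 0% = wells with enzyme and -100% = buffer wells without enzyme; nearly all actives have a fitted effect of over 50% in size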
# Target sequence (B2RXH2 1-337 limits assumed): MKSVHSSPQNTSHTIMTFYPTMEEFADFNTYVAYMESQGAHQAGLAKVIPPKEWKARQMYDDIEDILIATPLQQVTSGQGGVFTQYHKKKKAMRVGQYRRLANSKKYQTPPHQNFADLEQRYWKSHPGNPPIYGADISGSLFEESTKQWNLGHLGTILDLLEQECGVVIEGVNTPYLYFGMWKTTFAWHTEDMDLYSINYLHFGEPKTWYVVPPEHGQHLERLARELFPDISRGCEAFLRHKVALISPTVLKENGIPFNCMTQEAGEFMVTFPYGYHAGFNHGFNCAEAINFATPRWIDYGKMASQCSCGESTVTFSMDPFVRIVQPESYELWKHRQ
# Tau fluor counter = counter-screen for tau fibril formation inhibitors. tau K18 P301L Alexa594 fluorescence, heparin fibrillization. Potency, µM (titrated, usually from 57.7 µM), for inactives: at the top dose activity change, negative = decrease. 280,000 tested, 0.93% active. AID 1463; note: potency is the fitted concentration of half-maximal effect; nearly all actives have a fitted effect of over 55% in size
#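 Human K18 P301L tau (15 uM unlabeled plus 0.24 uM Alexa 594-labeled, final) in 100 mM sodium acetate pH 7 was mixed with compound and 20 uM heparin and incubated 6 hr at 37 C.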
# Tau fibril ThT = tau fibrillization inhibition (ThT binding). recombinant tau K18 P301L (four-repeat tau fragment), heparin-induced fibrillization, ThT fluorescence. Potency, µM (titrated, usually from 57.4 µM), inactives show at the highest dose activity, negative = inhibition, usual class: inhibitors. 270,000 tested, 2.1% active; note: potency is the fitted concentration of half-maximal effect; nearly all actives have a fitted effect of over 55% in size
#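 Recombinant human tau K18 fragment […] carrying P301L, 15 uM unlabeled plus 0.24 uM Alexa 594-labeled, was fibrillized with 20 uM heparin in 100 mM sodium acetate pH 7 for 6 hr at 37 C; 30 uM ThT fluorescence read after 1 hr.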
# FBPA coupling cs = inhibits coupling enzyme system, counter-screen for aldolase hits; coupling enzyme system counterscreen, AmpLite Red fluorescence; activity change, negative = inhibition, % at 58.2 µM, hits read low; 290,000 tested, 0.67% active; AID 2472; in the data active = activity change below about -30%
#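 Fluorescence at 525 nm excitation and 598 nm emission measured inhibition of the coupled detection system without aldolase. Compounds (at 57.5 uM final) were preincubated 10 min at room temperature with coupling enzyme reagent before a 20 min substrate/AmpLite Red step.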
# * = called active by the depositor; ? = inconclusive; nt = no result given; [ ] = remark or other dose. Unless noted, calls come from the whole dose curve; as a rule, active = well fitted curve in the direction sought with a large enough effect; inconclusive = small, poorly fitted or top-dose-only effect, or another doubt; inactive = no such curve, though single readings can be large; an effect the other way counts as inactive or inconclusive. Unless noted, % is set by controls: 0 for no effect and ±100 for the full control effect.
SMILES,Tau fibril FP,Sfp PPTase inh,JMJD2E inh,Tau fluor counter,Tau fibril ThT,FBPA coupling cs
OCC1CCCC(n2cnc3c(=S)nc[nH]c32)O1 (stereo unspecified),0%,16µM*,-15%,-6%,-2%,-2
O=C(CCCc1ccc(-c2ccccc2F)cc1)Nc1ccc(O)cc1,?,21%,-7%,11µM*[quencher],?,1
CNC(=O)/C=C1\NC(C)(C)Cc2ccccc21,4%,50µM*,-7%,-5%,?,1
CCOc1cc(/C=C2\CCCc3c2nc2ccccc2c3C(=O)O)ccc1OC,nt,10µM*,nt,nt,nt,-13
CCSc1nc2ccccc2n1C(=O)/C=C/c1ccc(OC)c(OC)c1,7.9µM*,56µM*,?,-23%,7.9µM*,3
CN(C)c1ccc(NC(=O)CN2C(=O)c3ccccc3Sc3ccc(C(=O)N4CCCC4)cc32)cc1,1%,nt,nt,?,?,nt
O=c1cc(-c2ccc(Cl)c(Cl)c2)[nH][nH]1,?,16%,?,?,3.2µM*,4
CC(C)C1Nc2ccc(C(=O)O)cc2C2C=CCC21 (stereo unspecified),8%,28µM*,4%,10%,9%,-5
O=C(CSc1nnc(C2CC2)n1Cc1ccccc1)c1ccc(S(=O)(=O)N2CCOCC2)cc1,-7%,13µM*,-8%,-11%,?,0
O=C(Nc1ccc(N2CCN(c3ncccc3C(F)(F)F)CC2)nc1)c1cccs1,9%,-1%,-13%,13µM*[quencher],7.9µM*,-3
O=C(NC1CC(=O)N(c2cccc(F)c2)C1)C1CC1 (stereo unspecified),-6%,nt,nt,1%,3%,nt
CCOC(=O)c1c(NC(=O)/C=C/C(=O)O)sc(C)c1-c1ccc(F)cc1,-6%,50µM*,-7%,-12%,?,32
COc1ccccc1C(=O)Nc1ccccc1OCc1cc(=O)n2ccccc2n1,-14%,nt,nt,-18%,-7%,nt
CC(C)CN(c1ccccc1)S(=O)(=O)c1nnc(NC(=O)C2CCCCC2)s1,0%,nt,nt,-11%,?,nt
CC(/C=N/n1c(-c2cc(C)[nH]n2)n[nH]c1=S)=C\c1ccco1,-6%,14µM*,-19%,-19%,?,0
O=C(O)c1cc(NN=C2c3ccccc3-c3ccccc32)ccc1Cl,nt,-8%,nt,nt,nt,7
COc1ccc(NC(=O)Nc2cccc([N+](=O)[O-])c2)cc1Cl,?,-3%,7%,14µM*[quencher],16µM*,-7
FC(F)(F)c1cccc(N2CCN(Cc3nnc(-c4ccc5c(c4)OCO5)o3)CC2)c1,3%,nt,nt,-29%,?,nt
CC1(C)CC(N2CCOCC2)=CC(=[N+]2CCOCC2)C1,-4%,-10%,1%,4%,-1%,0
Cc1nn2c(C)c(C(=O)N3CCN(c4ccccc4)CC3)cnc2c1-c1ccccc1,5%,nt,nt,-9%,-11%,nt
Cc1onc(C(=O)Nc2sc3c(c2C(N)=O)CCCC3)c1[N+](=O)[O-],-1%,25µM*,-4%,1%,nt,-2
Cc1cc([N+](=O)[O-])c2c(c1C)C1C=CCC1C(c1ccccn1)N2 (stereo unspecified),?,?,?,?,16µM*,-16
O=C(Cn1c(=O)n(-c2ccccc2)c(=O)c2ccc(C(=O)NCc3ccc4c(c3)OCO4)cc21)Nc1ccc(F)c(Cl)c1,25µM*,nt,nt,-25%,6%,nt
COc1cc(C(C)C)c2c(c1)S(=O)(=O)N(COc1cc(=O)n3cccc(OCCN4CCCCC4)c3n1)C2=O,nt,-18%,nt,nt,nt,-1
COc1ccc(N2CCN(C(CNC(=O)c3ccc(C)cc3)c3ccc4c(c3)OCO4)CC2)cc1 (stereo unspecified),10%,nt,nt,?,?,nt
SMILES,Tau fibril FP,Sfp PPTase inh,JMJD2E inh,Tau fluor counter,Tau fibril ThT,FBPA coupling cs
COC(=O)c1cccc(Cn2c(Cl)c(/C=N/Nc3ccccc3C)sc2=O)c1,-10%,56µM*,?,?,?,-1
CCOC(=O)c1sc(=S)n(-c2cc(OC)ccc2OC)c1N,?,-89%,-27%,-18%,?,4
O=C(CNS(=O)(=O)c1ccccc1)OCC(=O)c1ccc([N+](=O)[O-])cc1,?,79µM*,4%,-19%,25µM*,-1
O=C1Cc2ccccc2C(=O)N1Cc1ccccc1,0%,17%,9%,-15%,?,-43*
Cc1ccc(NC(=O)CC2SC(=O)N(c3ccccc3)C2=O)cc1 (stereo unspecified),13%,20µM*,-10%,3%,?,-2
COc1ccc(OC)c(S(=O)(=O)N2CC=C(c3c(C)n(CC(=O)N4CCCC4)c4ccccc34)CC2)c1,-8%,nt,nt,-14%,?,nt
O=C(Cn1c(=O)n(Cc2ccc3c(c2)OCO3)c(=O)c2ccccc21)Nc1cccc(Cl)c1,28µM*,nt,nt,?,?,nt
COC(=O)CSc1nc(N)c2c3c(sc2n1)CCCC3,-2%,-15%,-11%,-16%,?,1
CC(=C\C(=O)O)/C(=C/c1ccc(C)o1)C(=O)O,?,4.5µM*,-26%,-4%,?,2
Cc1ccccc1-n1c(-c2ccco2)n[nH]c1=S,-8%,4%,?,6%,7%,-2
NC(N)=NCCC[C@H](N)C(=O)N1CCC[C@H]1C(=O)N1CCC[C@H]1C(=O)NCC(=O)N[C@@H](Cc1ccccc1)C(=O)N[C@@H](CO)C(=O)N1CCC[C@H]1C(=O)N[C@@H](Cc1ccccc1)C(=O)O,nt,-1%,nt,nt,nt,1
NS(=O)(=O)c1ccc(N/N=C/c2ccc(O)cc2O)c([N+](=O)[O-])c1,-2%,8%,-8%,?,2.2µM*,1
CCN(CC)c1ccc(/C=N/NC(=O)c2ccoc2C)c(O)c1,11%,14%,11µM*,?,?,-3
C/C(=N/NC(=O)c1cc2ccccc2cc1O)C1C(=O)c2ccccc2C1=O,-1%,0%,?,14µM*[quencher],2.5µM*,5
CCCCCCCCN=C(N)c1ccc(C(=O)OCC2CCCCC2)cc1,nt,?,nt,nt,nt,-1
COc1ccc(S(=O)(=O)c2c(Nc3ccc(C)cc3C)sc(C(=O)c3ccc(F)cc3)c2N)cc1,1%,nt,nt,-19%,-12%,nt
O=C1[C@H]2[C@H]3[C@H](O)[C@H](O)C/C(=N/OCc4ccccc4)[C@H]3CC[C@@H]2C(=O)N1C1CCCCC1,3%[11.6 µM],5%,nt,0%[11.6 µM],-4%[11.5 µM],3
